Here are results for ten compounds from PubChem BioAssay (NCATS).

The nature of test [1]: Cellular Toxicity (caspase-3) HUV-EC-C (AID 656). The method in brief:
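Concentration-dependent caspase 3/7 induction was assessed in HUV-EC-C cells exposed for 16 hours. Data scaled between DMSO and tamoxifen (100 uM) controls.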

Test [2] is described as follows: Cellular Toxicity (caspase-3) MRC-5 (AID 659).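 Also: 0% = DMSO basal and 100% = 10 µM staurosporine.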 The method, boiled down:
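Apoptosis readout in MRC-5 cells: luciferase light generated after caspase 3/7 cleaves a peptide-aminoluciferin substrate, measured post 16 hr compound incubation at 37 °C.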

The nature of test [3]: Cellular Toxicity (caspase-3) Mesangial (AID 660).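 Also: combined caspase 3 and 7 activity read by Caspase-Glo luminescence; cells exposed to compound for 16 h before the caspase read.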 The method in brief:
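Seed cells derived from normal human renal glomeruli, incubate 5 h, add compounds across concentrations and incubate 16 h at 37 °C. Caspase 3/7 activation is then quantified by luciferase light, with AC50 derived by Hill modeling.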

The nature of test [4]: Cellular Toxicity (caspase-3) SK-N-SH (AID 661).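 Also: 0% = DMSO basal and 100% = 10 µM staurosporine.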 The method, boiled down:
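Cells were seeded and incubated 5 hr at 37 °C, dosed with compound over a concentration range for 16 hr, then given Caspase-Glo 3/7 reagent for 1 hr at room temperature before luminescence reading.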

Test [5] can be described thus: Cellular Toxicity (caspase-3) Hek293 (AID 664).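 Also: cells exposed to compound for 16 h at 37 °C before readout.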 As to conditions: HEK293 caspase-3 activation, DMSO = 0%, 100 µM tamoxifen = 100%; at 92.2 µM (top of the series). The method in brief:
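qHTS, HEK293 (human embryonic kidney), 16 h cpd exposure in complete medium. Caspase-3/7 activation = luminescence increase; normalized to DMSO/100 uM tamoxifen; Hill-fit AC50.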

The nature of test [6]: Cellular Toxicity (caspase-3) NIH 3T3 (AID 666).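 Also: caspase signal read after 16 h compound exposure; 0% = DMSO basal and 100% = 100 µM tamoxifen stimulation.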 The method in brief:
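Cells were plated at 1000 per well and incubated 5 hr at 37°C, then compound was added for 16 hr. Caspase-Glo 3/7 reagent followed for 20 min at room temperature before luminescence was read.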

Test [7] in a line: MultiTox-Fluor Cytotoxicity Assay - LYMP1-001 - Dead Cells (AID 946).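 Also: 0% = DMSO and 100% = tetraoctylammonium bromide.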 The method, boiled down: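 In this qHTS, 15 uM tetraoctylammonium bromide defined 100% and DMSO defined basal activity. Lymphoblastoid cells (LYMP1-001, 2500 per well) received compound for 16 hr at 37 C before a fluorogenic dead-cell substrate readout at 485/520 nm.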
Test [8] is described as follows: Cell Viability - LYMP2-013 (AID 970).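 Also: cells exposed to compound for 24 h at 37 °C; nearly all actives have a fitted effect of over 55% in size.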 Also: potency is read from the fitted curve at half-maximal effect. The method, boiled down:
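Cytotoxicity is scored as a concentration-dependent drop in intracellular ATP in human lymphoblastoid cells after 24 hr compound exposure at 37 C. ATP is quantified by luciferase luminescence, and AC50 values come from Hill-equation modeling.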

Test [9] can be described thus: Cell Viability - LYMP2-019 (AID 973).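 Also: cells exposed to compound for 24 h at 37 °C; 0% = DMSO alone and full effect = 92 µM tetraoctylammonium bromide; nearly all actives have a fitted effect of over 55% in size.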 The method, boiled down:
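Cytotoxicity is scored as a concentration-dependent drop in cellular ATP after cells (2500/well) receive compound for 24 hr at 37 C. Tetraoctylammonium bromide serves as positive control.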

A short description of test [10]: qHTS assay for small molecule antagonists of retinoid X receptor alpha signaling (AID 588546).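 Also: cells stimulated with 9-cis-retinoic acid as agonist; % is scaled to controls: 0 for no effect and ±100 for the full control effect.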 Particulars: HEK293T RXRa-UAS-bla, beta-lactamase ratio, antagonist mode; measured here: W530 green channel, cytotoxicity proxy. The method in brief:
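Beta-lactamase reporter inhibition, read as CCF4 fluorescence ratio (ex 405, em 460/530 nm) after 2 h at RT. HEK293T UAS-bla cells, 2500/well, were stimulated with 9-cis-RA at 500 or 100 nM final alongside test compound for 18 h at 37 C.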
In general terms: In qHTS, concentration-response curves come from the screen itself.

The target in test [11] is Peroxisome proliferator-activated receptor alpha (Homo sapiens) (UniProt Q07869). Nature of the test: qHTS assay for small molecule agonists of the peroxisome proliferator-activated receptor alpha (PPARalpha) signaling pathway (AID 651778). Also: % of control where 0% means no effect. As to conditions: PathHunter PPARalpha complementation, chemiluminescence, 6 h; stronger effect = higher value. The method in brief:
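Cells plated at 2,000/well and held overnight at 37 C, 5% CO2, then compound added by pin tool for 6 hr; after PathHunter detection reagent and 60 min at room temperature, chemiluminescence from enzyme complementation was read.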

Test [12] in a line: qHTS assay for small molecule agonists of the antioxidant response element (ARE) signaling pathway measured by Nrf2-dependant transcriptional activity - cell viability counter screen (AID 720653; active = well fitted curve in the direction sought with a large enough effect in the repeat runs; an effect the other way counts as inactive or inconclusive; also: % is scaled to controls: 0 for no effect and ±100 for the full control effect). As to conditions: ARE-bla HepG2 viability, CellTiter-Glo ATP luminescence, 16 h; stronger effect = lower value. The method in brief: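 ARE-bla HepG2 cells (2,000/well) rested 5 hrs at 37C/5% CO2, then exposed to compounds in DMSO for 16 hrs. Viability was read in the same wells as intracellular ATP by luminescence, 30 min at room temperature after reagent addition.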

Test [13] is described as follows: qHTS assay for cell viability of the p53RE-bla HCT-116 cell line (AID 743292). Also: % is scaled to controls: 0 for no effect and ±100 for the full control effect; nearly all actives have a fitted effect of over 55% in size. The method in brief: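 In this qHTS counter-screen, metabolically competent p53RE-bla HCT-116 cells were counted via their ATP content. Compounds were applied for 16 h at 37 C and luciferase-coupled luminescence was measured.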
Test [14] can be described thus: Cell Viability - BJ (AID 421; calls by dose curve;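 also: potency is read from the fitted curve at half-maximal effect; cells exposed to compound for 40 hours at 37 °C before readout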). Particulars: BJ fibroblast viability, qHTS. The method, boiled down:
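Quantitative HTS: ATP depletion in BJ cells after 40 hr compound exposure in complete culture medium, detected with CellTiter-Glo; AC50 from standard Hill fits.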

Test [15] can be described thus: Cell Viability - Hek293 (AID 427;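 active = compounds whose dose-response curve shows a full or clear partial loss of cell viability, called from curve shape rather than a numeric limit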;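 also: potency is read from the fitted curve at half-maximal effect; cells exposed to compound for 40 hours at 37 °C before reading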). Particulars: qHTS. The method, boiled down: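 AC50 values derive from Hill-modelled concentration-response of ATP-based luminescence, normalized between DMSO-only and 100 uM tamoxifen controls. Cells were exposed in complete culture medium for 40 hr at 37 °C before detection.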
Test [16] is described as follows: Cell Viability - HUV-EC-C (AID 542). Also: % is scaled to controls: 0 for no effect and ±100 for the full control effect; nearly all actives have a fitted effect of over 35% in size. The method in brief: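 Cells were seeded at 1000 per well and incubated 5 hr at 37 °C before compound addition. After 40 hr at 37 °C, CellTiter-Glo reagent was added for 20 min and luminescence read. AC50 values came from Hill-equation modelling.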
Test [17] is described as follows: Cell Viability - LYMP1-002 - Assay at 16 hr (AID 948).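 Also: 0% = DMSO alone and full effect = 92 µM tetraoctylammonium bromide.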 The method, boiled down:
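In this qHTS, lymphoblastoid LYMP1-002 cells (human) receive compounds for 16 hr at 37 C. Viability is taken from CellTiter-Glo ATP luminescence, and AC50 derives from standard Hill fits.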

A short description of test [18]: Cell Viability - LYMP2-026 (AID 989).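 Also: cells exposed to compound for 24 h at 37 °C; % is scaled to controls: 0 for no effect and ±100 for the full control effect; nearly all actives have a fitted effect of over 50% in size.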 The method, boiled down: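 Cells are seeded at 2500 per well and held 5 hr at 37 C. Compounds are added in concentration series for 24 hr, then CellTiter-Glo reagent is applied and luminescence read.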
Test [19] is described as follows: qHTS assay for small molecule agonists of retinoid X receptor alpha signaling (AID 588544; calls by dose curve;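 as to activation: 0% = DMSO basal wells and 100% = reference agonist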). As to conditions: HEK293T RXRa-UAS-bla, beta-lactamase reporter, 18 h; 530 nm emission.
Test [20] concerns the target Retinoic acid receptor RXR-alpha (Homo sapiens) (UniProt P19793). Described as above.

The structures appear in SMILES notation. Values joined by “and” are separate entries in the source; they are usually repeats but may differ in a detail not shown here. Equal entries are not always repeated. Results filed as inconclusive are left out. Active and inactive are the calls of the source. Unless noted, calls follow the shape of the dose curve; as a rule, active = well fitted curve in the direction sought with a large enough effect; inconclusive = small, poorly fitted or top-dose-only effect, or another doubt; inactive = no such curve, though single readings can be large; an effect the other way counts as inactive or inconclusive.

Chain of Retinoic acid receptor RXR-alpha (Homo sapiens) (P19793 whole entry, looked up): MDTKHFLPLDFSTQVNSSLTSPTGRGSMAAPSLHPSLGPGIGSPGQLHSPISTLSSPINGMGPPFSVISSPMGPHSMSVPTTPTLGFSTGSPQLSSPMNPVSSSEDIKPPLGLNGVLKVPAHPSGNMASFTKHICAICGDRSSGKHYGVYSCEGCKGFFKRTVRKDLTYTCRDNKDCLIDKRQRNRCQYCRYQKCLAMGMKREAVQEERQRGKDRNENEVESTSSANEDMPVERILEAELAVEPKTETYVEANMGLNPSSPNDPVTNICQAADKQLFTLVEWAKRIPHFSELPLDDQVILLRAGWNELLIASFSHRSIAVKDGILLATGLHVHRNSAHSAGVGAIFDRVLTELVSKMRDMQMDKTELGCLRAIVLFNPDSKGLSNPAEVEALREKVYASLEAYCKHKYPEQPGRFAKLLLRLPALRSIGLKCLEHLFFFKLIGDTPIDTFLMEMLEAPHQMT
Chain of Peroxisome proliferator-activated receptor alpha (Homo sapiens) (Q07869 whole entry, looked up): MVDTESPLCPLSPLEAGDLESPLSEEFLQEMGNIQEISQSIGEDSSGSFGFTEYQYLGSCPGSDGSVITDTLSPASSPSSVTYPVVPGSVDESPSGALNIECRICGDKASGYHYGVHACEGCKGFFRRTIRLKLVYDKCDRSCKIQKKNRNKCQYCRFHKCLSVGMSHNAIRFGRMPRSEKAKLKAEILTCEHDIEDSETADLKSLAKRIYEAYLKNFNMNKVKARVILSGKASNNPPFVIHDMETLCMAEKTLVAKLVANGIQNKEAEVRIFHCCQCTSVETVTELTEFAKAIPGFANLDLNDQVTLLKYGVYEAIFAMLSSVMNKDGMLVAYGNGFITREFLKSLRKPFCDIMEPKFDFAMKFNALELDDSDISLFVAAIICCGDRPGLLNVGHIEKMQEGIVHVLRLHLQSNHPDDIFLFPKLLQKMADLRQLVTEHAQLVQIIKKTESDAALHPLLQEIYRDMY

For `Nc1ccc(-c2ccc(N)c(Cl)c2)cc1Cl`, the compound was classed as inactive in [1], in test [2], in test [3] and in [7]. Moreover, the Potency result in test [4], in test [6], in [8], in test [9] and in test [13] was “inactive” in each case. The caspase-3 activation in test [5] was 4.67% (inactive). Besides, the max response in test [10] is -2.3% and -7.33%; in [11], -4.73% (inactive) and -2.04% (inactive); in test [12], -14% (inactive) and -8.08% (inactive).
`CCOC(=O)C1OC1(C)c1ccccc1` (configuration not stated): the Potency in test [14] and in test [15] was > 92 µM (inactive) throughout. Further, the Potency result in test [16], in [4], in test [6], in test [8], in [9] and in test [18] was “inactive” each time. For the same compound, in [13], the Potency result was “inactive”. Further, the result in [1], in [2], in [3], in test [7], in test [17] and in [20] was inactive. In addition, the caspase-3 activation in [5] is 1.59% (inactive). Besides, the max response is -8.71% in [19], 1.36% in test [10], 4.47% (inactive) in [11] and -18.9% (inactive) in test [12].
For the compound `Cc1ccc(N)c(N)c1`, the figures for the Potency in test [14], in test [15] and in [8] were > 92 µM (inactive), > 92 µM (inactive) and 39.8 µM (active), respectively. For the same compound, the Potency result in [16], in test [4], in test [6], in [18] and in [13] was “inactive” in each case. Besides, the call in [1], in test [2], in [3], in test [7], in test [17] and in test [20] was inactive. In addition, in [5], the caspase-3 activation is 8.54% (inactive). Further, the max response was -6.94% in test [19], 1.53% in test [10], -2.85% (inactive) in test [11] and -6.6% (inactive) in test [12].
Turning to `C=CCBr`, the Potency in test [14] and in [15] was > 92 µM (inactive) throughout. In addition, the Potency entry in test [16], in test [4], in [6], in test [8], in test [9] and in test [18] was “inactive” throughout. Also, the Potency result in test [13] was “inactive”. Moreover, the outcome in [1], in test [2], in test [3], in test [7], in test [17] and in test [20] was inactive. Also, the caspase-3 activation in [5] is 1.99% (inactive). Further, the max response in [19] was -11.7%; in test [10], -4.43%; in test [11], -4.55% (inactive); in test [12] it was -1.79% (inactive).
`Clc1ccccc1`: the Potency in [14] and in test [15] was > 92 µM (inactive) in each case. Also, the Potency entry in test [16], in [4], in [6], in test [8], in [9] and in test [18] was “inactive” throughout. In addition, the Potency result in test [13] is “inactive”. Moreover, the compound was classed as inactive in [1], in test [2], in test [3], in test [7], in [17] and in test [20]. Moreover, in test [5], the caspase-3 activation was 0.224% (inactive). For the same compound, the max response in test [19] is -8.37%; in test [10], -7.38%; in test [11], -0.13% (inactive); in test [12], -18.9% (inactive).
Consider `BrCCc1ccccc1`, for which the Potency in [14] and in test [15] was > 92 µM (inactive) each time. Further, the Potency result in test [16], in test [4], in test [6], in test [8], in test [9] and in [18] was “inactive” in each case. Also, the Potency result in test [13] is “inactive”. Moreover, the compound was called inactive in test [1], in test [2], in [3], in test [7], in test [17] and in test [20]. Also, the caspase-3 activation in test [5] was 0.126% (inactive). The max response in test [19] is 1.56%; in test [10], 2.46%; in test [11], -3.08% (inactive); in [12], -7.12% (inactive).
For the compound `Cc1ccc(N)cc1C`, the Potency in test [14] and in test [15] was > 92 µM (inactive) each time. Further, the Potency result in test [16], in test [4], in test [6], in test [8], in [9] and in test [18] was “inactive” throughout. In test [13], the Potency result was “inactive”. For the same compound, the compound was called inactive in test [1], in [2], in test [3], in test [7], in test [17] and in test [20]. The caspase-3 activation in test [5] was 0.308% (inactive). The max response in test [19] is -0.563%; in test [10], -3.11%; in test [11], -0.229% (inactive); in [12], -7.17% (inactive).
As to `Cc1coc2c1CCC(C)C2` (configuration not stated), the Potency in test [14] and in test [15] was > 92 µM (inactive) each time. Further, the Potency entry in [16], in test [4], in [6], in [8], in test [9] and in test [18] was “inactive” each time. The Potency result in [13] was “inactive”. The compound was called inactive in [1], in [2], in test [3], in test [7], in test [17] and in [20]. In addition, in [5], the caspase-3 activation is 0.975% (inactive). In addition, the max response in test [19] is -8.64%; in test [10] it was -8.18%; in test [11], 9.95% (inactive); in test [12], -1.7% (inactive).
For `O=NN1CCCCC1`, the Potency in test [14] and in [15] was > 92 µM (inactive) each time. In addition, the Potency entry in test [16], in [4], in test [6], in test [8], in [9] and in test [18] was “inactive” throughout. Further, the Potency result in [13] was “inactive”. Moreover, the outcome in test [1], in test [2], in [3], in test [7], in test [17] and in test [20] was inactive. The caspase-3 activation in [5] was -0.0969% (inactive). The max response in test [19] is 5.16%; in test [10], -1.5%; in [11] it was -3.04% (inactive); in test [12], -0.59% (inactive).
For the compound `CCN(CC)N=O`, the Potency in test [14] and in [15] was > 92 µM (inactive) throughout. Further, the Potency result in test [16], in [4], in test [6], in [8], in test [9] and in test [18] was “inactive” throughout. The Potency result in test [13] was “inactive”. Besides, the compound was called inactive in test [1], in test [2], in test [3], in test [7], in test [17] and in test [20]. For the same compound, the caspase-3 activation in [5] is 1.39% (inactive). In addition, the max response is -8.19% in test [19], -3.04% in test [10], 2.1% (inactive) in [11] and 2.46% (inactive) in [12].
